This note sets out measurements from PubChem BioAssay (EPA / NIEHS).

Each structure is given as a SMILES string. Inconclusive results are not listed. The source made the active and inactive calls. The calls were made as follows: active = hit-call score of the fitted dose curve at least 0.9, where 1 is the maximum; inconclusive = response in the unintended direction; inactive = score below 0.9.

A short description of one assay: TOX21_PR_BLA_Followup_Agonist_viability: Viability Assessment in the Tox21 HEK293 Progesterone Receptor (PR) Agonism Beta-lactamase Follow-Up Assay (AID 2283935).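 Also: cells exposed to compound for 16 hr at 37 °C; signal loss means lower viability so actives are cytotoxic.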 Put shortly: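 HEK293T PR-UAS-bla, 3,000 cells/well, 2% CS-FBS; 6 hr pre-incubation; cpd in DMSO, 16 hr 37C; LiveBLAzer 2 hr RT, then CellTiter-Glo 30 min RT, luminescence. Decrease = lost viability.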
Take `c1ccc2cc3c(ccc4ccccc43)cc2c1`: the result was inactive.

Take `C[C@@H]1C[C@H]2[C@@H]3CCC4=CC(=O)C=C[C@]4(C)[C@@]3(F)[C@@H](O)C[C@]2(C)[C@@]1(O)C(=O)COP(=O)(O)O`: the call was inactive.

`CC[C@H](c1ccc(O)cc1)[C@@H](CC)c1ccc(O)cc1`: the outcome was inactive.

A further assay can be described thus: TOX21_PR_BLA_Followup_Antagonist_viability: Viability Assessment in the Tox21 HEK293 Progesterone Receptor (PR) Antagonism Beta-lactamase Follow-Up Assay (AID 2283936).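 Also: cells exposed to compound with R5020 agonist for 16 h; hits lower the luminescence signal meaning cytotoxicity.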 As for the experimental part:
TOX21_PR_BLA_Followup is a secondary assay for specificity for the TOX21_PR_BLA_Agonist assay. To differentiate true PR agonists from cytotoxic substances, this follow up assay is multiplexed with a cell viability assay. The compounds were also tested for auto fluorescence that may interfere with the biological target readout resulting in potential false positives and/or negatives. To identify the compounds that stimulate PR signaling, a PR-UAS-bla GripTite cell line i.e. PR-UAS-bla HEK293T (Invitrogen, Carlsbad, CA, USA) containing a beta-lactamase reporter gene under the control of an UAS response element was used to screen Tox21 10K compound library. The cytotoxicity of the Tox21 compound library against the PR-bla cell line was tested in parallel by measuring the cell viability using CellTiter-Glo assay in the same wells. TOX21_PR_BLA_Followup_Antagonist_viability is a component of the TOX21_PR_BLA_Followup_Antagonist assay. This component measures cell viability using the CellTiter-Glo Luciferase-coupled ATP quantitation.TOX21_PR_BLA_Followup_Antagonist_viability used a type of viability reporter where loss-of-signal activity can be used to understand changes in the cell viability. Furthermore, this assay endpoint can be referred to as a secondary readout, because this assay has produced multiple assay endpoints where this one serves a viability function. […]
Assay Protocol: PR-UAS-bla HEK293T cells were dispensed at 3,000 cells/4 uL of assay medium containing 2% charcoal stripped FBS per well into black wall/clear-bottom 1536-well plates using a Multidrop Combi (ThermoFisher Scientific, Waltham, MA) dispenser. […] Then 1 uL of LiveBLAzer B/G FRET substrate was added using a Flying Reagent Dispenser, the plates were incubated at room temperature for 2 hours, and fluorescence intensity was measured by an Envision plate reader (PerkinElmer, Shelton, CT). For cell viability readout that measures cytotoxicity, 4 uL/well of CellTiter-Glo reagent was added into the assay plates using a FRD. […]
In the case of `c1ccc2cc3c(ccc4ccccc43)cc2c1`, the result was inactive.

In the case of `C[C@@H]1C[C@H]2[C@@H]3CCC4=CC(=O)C=C[C@]4(C)[C@@]3(F)[C@@H](O)C[C@]2(C)[C@@]1(O)C(=O)COP(=O)(O)O`, the molecule was classed as inactive.

On to `CC[C@H](c1ccc(O)cc1)[C@@H](CC)c1ccc(O)cc1`, for which the result was inactive.
